Laboratory results reported in PubChem BioAssay AID1456 (Vanderbilt High Throughput Screening Facility, 2008).
Among all 190,000 compounds or so, about 4,100 (2.2%) were called active. The entries come from a sample that favours actives as a whole. A number with no mark means an inactive call.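 How the source made its calls: active means thallium flux slope and its plate-corrected score both differing from the plate sample mean at a set confidence after two filtering rounds, in either direction; inactive means the rest.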

Biological target: Solute carrier family 12 member 5 (Homo sapiens) (UniProt Q9H2X9)
Assay: KCC2 cotransporter modulators, thallium flux, primary screen, cell-based, HEK293 KCC2, FluoZin-2 fluorescence, MLSMR (AID 1456);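 further: slope of fluorescence scaled to starting intensity during 10 to 20 s after thallium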
Settings: KCC2 cells, thallium flux FluoZin-2 fluorescence; at 10 µM

Sequence of Solute carrier family 12 member 5 (Homo sapiens) (Q9H2X9 whole entry, looked up): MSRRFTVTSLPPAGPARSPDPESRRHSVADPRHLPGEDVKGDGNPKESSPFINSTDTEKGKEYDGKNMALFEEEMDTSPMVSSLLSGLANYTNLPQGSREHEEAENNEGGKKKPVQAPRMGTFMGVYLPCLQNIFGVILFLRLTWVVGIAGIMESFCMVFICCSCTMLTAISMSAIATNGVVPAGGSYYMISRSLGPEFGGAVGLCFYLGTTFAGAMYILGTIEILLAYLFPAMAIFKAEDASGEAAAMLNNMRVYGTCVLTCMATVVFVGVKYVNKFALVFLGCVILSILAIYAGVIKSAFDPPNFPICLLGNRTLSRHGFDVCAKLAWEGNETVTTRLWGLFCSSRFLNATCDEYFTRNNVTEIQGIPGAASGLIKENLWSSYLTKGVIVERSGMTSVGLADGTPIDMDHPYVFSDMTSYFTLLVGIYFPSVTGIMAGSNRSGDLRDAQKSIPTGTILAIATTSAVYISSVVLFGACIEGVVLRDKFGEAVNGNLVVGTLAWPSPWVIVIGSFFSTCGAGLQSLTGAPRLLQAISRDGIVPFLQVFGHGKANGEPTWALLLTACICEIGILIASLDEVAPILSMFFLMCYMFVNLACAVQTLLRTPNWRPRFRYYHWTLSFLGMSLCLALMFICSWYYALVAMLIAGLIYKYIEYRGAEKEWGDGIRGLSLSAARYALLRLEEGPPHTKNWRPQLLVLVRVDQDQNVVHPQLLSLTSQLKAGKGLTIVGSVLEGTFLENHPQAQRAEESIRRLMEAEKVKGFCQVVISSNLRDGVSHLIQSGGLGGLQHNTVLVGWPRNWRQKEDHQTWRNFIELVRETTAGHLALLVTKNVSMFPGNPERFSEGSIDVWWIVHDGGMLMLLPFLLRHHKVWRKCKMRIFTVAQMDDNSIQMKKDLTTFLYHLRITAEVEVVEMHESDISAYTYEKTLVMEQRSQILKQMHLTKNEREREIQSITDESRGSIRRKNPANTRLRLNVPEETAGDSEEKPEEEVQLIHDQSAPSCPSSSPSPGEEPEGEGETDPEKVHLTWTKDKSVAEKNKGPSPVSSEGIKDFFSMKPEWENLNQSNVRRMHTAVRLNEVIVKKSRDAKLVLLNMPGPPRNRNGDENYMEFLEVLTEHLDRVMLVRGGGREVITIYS

Compound | B-score of Tl+ flux slope (higher = more flux/activation; lower = inhibition)
CCN(CC)S(=O)(=O)c1cccc(C(=O)Nc2ccccc2)c1 | 0.179
Oc1ccc(N=Nc2nccs2)c(O)c1 | 0.824
O=C(Cn1cnc2ccccc2c1=O)Nc1cccc(S(=O)(=O)N2CCCCC2)c1 | 0.0725
CCCCC(CC)CNC(=O)C(=O)C1C(=O)Nc2ccccc21 (stereo not given) | 8.5 (active)
Nc1c(C(=O)NCc2ccccc2)nnn1Cc1cccc(Cl)c1 | -1.02
O=C(Nc1ccccc1)C1CC(=O)n2c(nc3ccccc32)N1 (stereo not given) | 0.778
CCCCCC(=O)Nc1ccc(C(=O)N/N=C/c2ccc([N+](=O)[O-])cc2)cc1 | -0.55
O=C(CSc1ccc(-c2cccs2)nn1)Nc1ccccc1F | -2.89 (active)
S=C(NNC(=S)NC1CC2CCC1C2)NC1CC2C=CC1C2 (stereo not given) | 0.801
Cc1cc(C)nc(SC(C)C(=O)N/N=C/c2cccs2)n1 (stereo not given) | 5.07 (active)
CC(=O)Nc1ccc(/C=C/C(=O)c2ccccc2)cc1 | -1.42
O=[N+]([O-])c1ccc2c(c1)C(O)n1nc(-c3ccccc3)nc1S2 (stereo not given) | 0.824
CCNC(=S)N1CCN(C(=O)c2ccco2)CC1 | 0.133
Cc1cc(C)cc(N(CC(=O)NCCSCc2ccco2)S(C)(=O)=O)c1 | -0.0202
CCOC(=O)c1nnn2c1nc(N1CCN(c3ccccc3)CC1)c1ccccc12 | -2.78
Cc1onc(-c2ccc(Cl)cc2)c1-c1ccnn1S(=O)(=O)c1ccc(Cl)cc1 | 0.0713
O=C(CC1SC(=Nc2ccccc2F)N(CCN2CCOCC2)C1=O)Nc1ccc(F)cc1F (stereo not given) | 0.206
CCOC(=O)C1CCCN(C(=O)/C=C/c2ccc(OC)cc2)C1 (stereo not given) | -0.769
CSc1ncnc2sc(C)c(C)c12 | 8.38 (active)
Cc1cc(NC(=O)OC(C)C)ccc1-c1ccc(NC(=O)OC(C)C)cc1C | -0.761
O=C(Nc1nnc(CCN2CCCCC2)s1)c1cccc(Cl)c1 | 0.116
O=C(CCCn1c(SCC(=O)c2ccccc2)nc2ccccc2c1=O)NCC1CCCO1 (stereo not given) | -0.113
Cc1ccc(C)c(NC(=S)NNC(=O)c2csc(C)c2)c1 | 6.59 (active)
Cc1nc2ccccc2n1CC(=O)N/N=C/c1cccs1 | 0.629
COC(=O)[C@H](CC(C)C)NC(=O)N1CCCCC1C (stereo not given in full) | -0.124

Compound | B-score of Tl+ flux slope (higher = more flux/activation; lower = inhibition)
COc1ccc(/C=N/n2nnnc2N)cc1OC | 0.513
CCc1ccc(CCC(=O)Nc2ccc(S(N)(=O)=O)cc2)o1 | 1.49
O=C(Nc1ccc(S(=O)(=O)Nc2nccs2)cc1)c1cc(-c2ccncc2)nc2ccccc12 | -0.477
CCCCN1Cc2c(nc3cc(-c4ccccc4)[nH]n3c2=O)C1=O | -0.758
O=S(=O)(NC(=S)Nc1ccccc1)c1ccc(F)cc1 | 0.866
Nn1c(SCc2ccccc2)nnc1C1CCCCC1 | 0.0386
S=c1nccc(-c2cc(Cl)sc2Cl)[nH]1 | 7.16 (active)
Cc1ccccc1NC(=S)NNC(=O)c1cccc(Br)c1 | 11.3 (active)
Cc1ccc(/C=N/NC(=S)Nc2cccc(S(=O)(=O)N(C)C)c2)o1 | 11.8 (active)
NS(=O)(=O)c1ccc(NC(=S)NC(=O)c2cccc(Br)c2)cc1 | 1.13
O=C(O)CCCCCCCCCC[n+]1ccccc1 | 0.183
O=C(CCl)N(Cc1cccc([N+](=O)[O-])c1)c1cccc(Cl)c1 | -0.452
O=S(=O)(NCCc1csc(-c2ccccc2)n1)c1cccnc1 | -0.711
Cc1cc(C)cc(NC(=O)Cn2cnc3c(nnn3Cc3ccc(F)cc3)c2=O)c1 | 0.19
COc1ccc(Cl)cc1C(=O)NNC(=S)NC1CCCC1 | 0.52
CSc1nc(-c2ccco2)nn1C(=O)c1ccccc1Cl | -1.08
CSCCC(Nc1nc2ccccc2s1)C(=O)O (stereo not given) | 0.0417
CCOc1cccc(/C=N/NC(=S)NCCN2CCOCC2)c1O | -0.223
O=C(CNC(=O)c1ccc(-c2ccccc2)cc1)OCc1ccc(Cl)cc1 | 0.889
Cc1cccc(NC(=O)c2ccc([N+](=O)[O-])o2)c1 | -0.0536
C/C(CC(=O)NC(C)c1ccccc1)=N\NC(N)=S (stereo not given) | -0.13
Cc1cc(C)cc(NC(=O)NC2CCN(CC(=O)Nc3cccc(Cl)c3C)CC2)c1 | 0.963
CC(=O)Nc1cccc(C(=O)Nc2nc(C)cs2)c1 | -0.0712
Cc1ccccc1-c1nc(CS(=O)(=O)CC(=O)N2CCc3ccccc3C2)c(C)o1 | -3.98 (active)
COCCCNC(=O)c1ccc2c(c1)ncn2-c1ccccc1OC | -0.0358

Compound | B-score of Tl+ flux slope (higher = more flux/activation; lower = inhibition)
COc1ccc(-c2nc(CS(=O)CC(=O)NCc3ccccn3)c(C)o2)cc1 (stereo not given) | 1.46
Cc1cccc(C)c1NC(=O)CSc1nnc(-c2ccccc2)n1Cc1ccc2c(c1)OCO2 | -0.0425
CSc1ccc(CCNC(=O)C2CCN(c3nnc(-n4cccc4)s3)CC2)cc1 | 0.348
NNC(=O)c1ccc(COCC(F)(F)C(F)F)cc1 | 0.0302
C=CCn1c(=S)[nH]c2scc(-c3ccco3)c2c1=O | 111 (active)
OCCCC1CCCCN1Cc1nc(Cc2ccccc2Cl)no1 (stereo not given) | -0.7
O=[N+]([O-])/C=C1\CCCCCN1 | 0.62
O=C(Nc1nc(-c2ccncc2)cs1)C1COc2ccccc2O1 (stereo not given) | -0.139
NC(=O)c1c(Nc2nc3c(F)cccc3s2)sc2c1CCCC2 | -0.0899
S=C(NCCc1ccccc1)Nc1ccccc1 | -0.293
O=C(COC(=O)c1cc([N+](=O)[O-])ccc1NCc1ccccc1)NC1CCCCC1 | -3.78 (active)
O=c1c(-c2ccc(Cl)cc2)[n+]([O-])c2ccccc2n1OCc1nc2ccccc2[nH]1 | 2.99
CCCCSc1[nH]c(=O)c(C(=O)OCC)cc1C#N | 13 (active)
Cn1nnc(NC(=S)NC(=O)c2ccccc2)n1 | 0.462
CC(=O)c1ccc(S(=O)(=O)Nc2ccc(C(=O)NCC(c3ccccc3)N(C)C)cc2)cc1 (stereo not given) | 0.133
CC1(C)Cc2ccccc2-c2nnc(-c3cccc(O)c3)n21 | -0.616
O=C(O)C(F)(F)C(NCc1ccccc1)c1ccccc1 (stereo not given) | -0.106
COc1ccc(Cl)cc1C(=O)NNC(=S)NC(=O)/C=C/c1ccco1 | 28.5 (active)
COc1ccc(OCC(O)CNCCNc2nccc(C(F)(F)F)n2)cc1 (stereo not given) | 0.542
CCOC(=O)C(C)n1cnc2sc(C)c(C)c2c1=O (stereo not given) | 0.498
CN(CC(O)COc1ccc(S(=O)(=O)N2CCOCC2)cc1Cl)C1CCCCC1 (stereo not given) | 0.0176
CCN1CCN(c2nc(Nc3cccc(F)c3)nc(N)c2[N+](=O)[O-])CC1 | -0.953
CCOCC(=O)Nc1ncc(S(=O)(=O)c2ccc([N+](=O)[O-])cc2)s1 | -0.205
Cc1nnc(Nc2ccccc2F)s1 | -0.881
CCn1c(CN2C(=O)CSc3ccccc32)n[nH]c1=S | 0.96

Compound | B-score of Tl+ flux slope (higher = more flux/activation; lower = inhibition)
COC(=O)c1cc2c(N)c(C(=O)c3ccc(Cl)cc3)sc2nc1C(OC)OC | 0.11
N#Cc1ccc(C(=O)Nc2cccc3cccnc23)c(F)c1 | 0.429
Cn1c(CCCOc2ccc(Cl)cc2Cl)n[nH]c1=S | -7.28 (active)
CCC1(C)Cc2c(sc3nc4n(c(=O)c23)CCCS4)CO1 (stereo not given) | -0.0542
O=[N+]([O-])c1c(NCCO)cc(Sc2nc3ccccc3s2)c2nonc12 | 5.33 (active)
COc1ccc(CCNC(=O)c2ccco2)cc1 | 0.796
CN=C1C=C/C(=N/N=c2\ccn(O)cc2C)C=C1C | 0.0998
CCCc1ccc(OCC(=O)NNC(=S)NC(=O)c2ccco2)cc1 | 28.4 (active)
Fc1ccc(Nc2nnns2)cc1 | -0.138
Cc1nc(C(=O)N2CCCC(C(=O)c3ccc(Cl)cc3)C2)cs1 (stereo not given) | -0.00258
Nc1nnnn1/N=C/c1cc([N+](=O)[O-])ccc1O | -0.19
O=C(Nc1cn(-c2ccccc2)nc1-c1ccccc1)c1ccccc1 | -1.74
CCOC(=O)c1cn(CC)c2cc(F)c(F)cc2c1=O | -0.139
COc1cc(NC(=O)c2cccnc2SC)cc(OC)c1 | 0.553
O=C(O)C(NS(=O)(=O)c1cccc2nsnc12)c1ccccc1 (stereo not given) | 0.0778
Cc1ccc(C(=O)NNC2=Nc3cc([N+](=O)[O-])ccc3OC2)cc1 | 0.865
Cc1cc2c(=O)n(C)c(SCC(=O)c3cc4ccccc4o3)nc2s1 | 0.288
O=C(O)c1ccc(NC(=O)c2cn(-c3ccccc3)nc2-c2ccc(Cl)cc2)cc1 | -0.953
O=C(NC(Nc1nc2ccc([N+](=O)[O-])cc2s1)(C(F)(F)F)C(F)(F)F)c1ccccc1 | 18.8 (active)
CN(C)c1ccc(C=C2C(=O)OC3(CCCC3)OC2=O)cc1 | -0.977
O=C(Nc1ccccc1F)C1C2C=CC3(O2)C1C(=O)N(c1cccnc1)C3C(=O)NC1CCCCC1 (stereo not given) | -6.39 (active)
Clc1cccc(CN2COc3c(cc(Cl)c4cccnc34)C2)c1 | 4.19 (active)
NS(=O)(=O)c1ccc(NS(=O)(=O)/C=C/c2ccccc2)cc1 | 0.851
COc1cccc(NC(=O)CN(C)CC(=O)Nc2ccc3c(c2)CCC3)c1 | -0.353
O=C1/C(=C/c2ccc3c(c2)OCO3)CCC/C1=C\c1ccc2c(c1)OCO2 | 0.12
